Activity calls are given as the source filed them. How the source made its calls: active means hit-call score of the fitted dose curve at least 0.9, where 1 is the maximum; inactive means score below 0.9.
Key:
[1] = ATG_CRE_CIS: Attagene CIS-FACTORIAL HepG2 Assay for human cAMP Responsive Element (CRE) binding protein 3 (AID 2282926); conditions: HepG2 CRE cis-reporter, Attagene multiplexed mRNA; actives raise or lower the signal
Method in brief: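 HepG2 cells transiently transfected with a multiplexed reporter library (CRE-driven unit among them) were dosed for 24 h. Reporter mRNA was quantified by RT-PCR, fluorescent labelling, HpaI digestion and capillary electrophoresis, with bidirectional fitting against DMSO baseline.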

[2] = biological target: CCAAT/enhancer-binding protein beta (Homo sapiens) (UniProt P17676); assay: ATG_C_EBP_CIS: Attagene CIS-FACTORIAL HepG2 Assay for human CCAAT/Enhancer Binding Protein (C/EBP) beta (AID 2282927); conditions: HepG2 Attagene cis-factorial transcription factor reporter; actives raise or lower the signal
Method in brief: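 Changes in reporter mRNA, rather than exogenous chimeric receptor activity, reflect native C/EBP signalling in transfected HepG2 cells dosed for 24 h; transcripts are detected by RT-PCR and capillary electrophoresis.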

[3] = biological target: Aryl hydrocarbon receptor (Homo sapiens) (UniProt P35869); assay: ATG_Ahr_CIS: Attagene CIS-FACTORIAL HepG2 Assay for human Aryl Hydrocarbon Receptor (Ahr) (AID 2282930); conditions: HepG2 AhR cis-factorial reporter transcription; actives raise or lower the signal
Method in brief: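 HepG2, transient MRTU (cis) transfection, 24 h exposure. RNA → cDNA → PCR → 6-FAM primer extension → HpaI 2 h 37 C → CE. Fit: bidirectional, DMSO baseline.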

[4] = ATG_AP_1_CIS: Attagene CIS-FACTORIAL HepG2 Assay for human Activator Protein 1 (AP-1) (AID 2282931); conditions: HepG2 Attagene cis-factorial AP-1 reporter mRNA; actives raise or lower the signal
Method in brief: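 Readout is reporter transcript level from endogenous transcription factor activity, quantified by RT-PCR with fluorescent primer extension and capillary electrophoresis. Transiently transfected HepG2 cells, 24 h exposure. Curves fitted both directions versus DMSO.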

[5] = ATG_AP_2_CIS: Attagene CIS-FACTORIAL HepG2 Assay for human Activator Protein 2 (AP-2) (AID 2282932); conditions: HepG2 AP-2 cis-reporter, Attagene transcription factor profiling; actives raise or lower the signal
Method in brief: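 HepG2, transient MRTU transfection, cis-regulated reporters; 24 h compound exposure; RNA isolated, RT-PCR, 6-FAM labelling, HpaI digest, CE fluorescence. DMSO = negative control/baseline, bidirectional fit.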

[6] = biological target: Retinoic acid receptor alpha (Homo sapiens) (UniProt P10276); assay: ATG_DR5_RAR_CIS: Attagene CIS-FACTORIAL HepG2 Assay for human Retinoic Acid Receptor Alpha (RARE), DR5 submotif (AID 2282934); conditions: HepG2 Attagene cis-factorial RARE DR5 reporter, mRNA; actives raise or lower the signal;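 on AC50: reporter responds to endogenous RAR alpha beta and gamma in HepG2 not RARA alone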
Method in brief: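 HepG2, transient cis-reporter transfection, 24 h exposure. mRNA readout: RT-PCR, FAM label, HpaI cut, capillary electrophoresis. DMSO baseline, gain/loss fitting.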

[7] = biological target: Transcription factor E2F1 (Homo sapiens) (UniProt Q01094); assay: ATG_E2F_CIS: Attagene CIS-FACTORIAL HepG2 Assay for human E2F Transcription Factor 1 (AID 2282935); conditions: HepG2 Attagene cis-reporter, E2F reporter RNA transcripts; actives raise or lower the signal
Method in brief: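 Cis-element reporter mRNA induction in transiently transfected HepG2, 24 h exposure. Activity fitted in both directions relative to DMSO negative control.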

[8] = ATG_E_Box_CIS: Attagene CIS-FACTORIAL HepG2 Assay for human Enhancer Box (E-box) (AID 2282936); conditions: HepG2 E-box cis-reporter transcription, actives raise or lower the signal
Method in brief: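 Cells: HepG2 (human liver), transient MRTU transfection. Exposure 24 h. RNA → oligo(dT) RT → PCR → 6-FAM label → HpaI → CE. Activity fitted both directions relative to DMSO.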

[9] = ATG_M_61_CIS: Attagene CIS-FACTORIAL HepG2 Assay for M61 Transcription Factor (Internal Marker) (AID 2282937); conditions: HepG2 Attagene CIS-FACTORIAL M61 internal marker reporter; actives raise or lower the signal
Method in brief: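 Readout is reporter mRNA by RT-PCR, fluorescent primer extension and capillary electrophoresis, with gain or loss fitted relative to DMSO. Transfected HepG2 cells carrying endogenous-TF-driven cis reporters were exposed to chemicals for 24 hours.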

[10] = ATG_EGR_CIS: Attagene CIS-FACTORIAL HepG2 Assay for human Early Growth Response 1 (EGR1) (AID 2282938); conditions: HepG2 Attagene CIS-FACTORIAL EGR reporter mRNA; actives raise or lower the signal
Method in brief: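 After 24 h compound exposure, RNA from reporter-transfected HepG2 cells was reverse-transcribed, PCR-amplified, fluorescently labelled and resolved by capillary electrophoresis. EGR1 reporter transcript changes, up or down, were fitted against DMSO, reflecting endogenous transcription-factor activity.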

[11] = ATG_M_19_CIS: Attagene CIS-FACTORIAL HepG2 Assay for M19 Transcription Factor (Internal Marker) (AID 2282939); conditions: HepG2 Attagene CIS-FACTORIAL M19 internal marker reporter; actives raise or lower the signal
Method in brief: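 HepG2 cells transiently transfected with cis-regulated multiplexed reporter units, dosed 24 h. Reporter mRNA quantified by RT-PCR and capillary electrophoresis; internal background marker fitted bidirectionally versus DMSO.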

[12] = ATG_Ets_CIS: Attagene CIS-FACTORIAL HepG2 Assay for human Erythroblast Transformation Specific (ETS) (AID 2282941); conditions: HepG2 ETS cis-reporter transcription, actives raise or lower the signal
Method in brief: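 HepG2 cells transfected with multiple cis-regulated reporter units measuring endogenous ETS-driven transcription, 24 h after dosing. Reporter mRNA quantified by RT-PCR with capillary electrophoresis; bidirectional fit relative to DMSO.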

[13] = ATG_FoxO_CIS: Attagene CIS-FACTORIAL HepG2 Assay for human Forkhead box O (FoxO) (AID 2282943); conditions: HepG2 Attagene cis-reporter, FoxO element, mRNA; actives raise or lower the signal
Method in brief: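 Human hepatoma HepG2 cells carry transiently introduced reporter transcription units controlled by cis promoter elements. Chemical treatment lasted 24 h, and mRNA signal was compared with DMSO.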

[14] = ATG_GATA_CIS: Attagene CIS-FACTORIAL HepG2 Assay for human GATA Binding Protein (AID 2282944); conditions: HepG2 GATA cis-element reporter, Attagene multiplex mRNA; actives raise or lower the signal
Method in brief: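 HepG2 cells transiently transfected with multiplexed cis-element reporter units measure endogenous GATA activity; after 24 h compound exposure, reporter mRNA quantified by RT-PCR and capillary electrophoresis. Changes fitted in both directions vs DMSO.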

[15] = ATG_GLI_CIS: Attagene CIS-FACTORIAL HepG2 Assay for human Zinc Finger Protein GLI1 (AID 2282945); conditions: HepG2, Attagene cis-factorial reporter mRNA, GLI element; actives raise or lower the signal
Method in brief: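 Bidirectional curve fits relative to DMSO, using reporter mRNA levels from RT-PCR plus capillary electrophoresis. Cells were HepG2 transiently carrying cis-regulated reporter constructs, harvested 24 h after dosing.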

[16] = ATG_BRE_CIS: Attagene CIS-FACTORIAL HepG2 Assay for human Bone Morphogenetic Protein (BMP) Response Element (BRE) (AID 2282933); conditions: HepG2 BMP response element reporter, Attagene transcription factor profiling; actives raise or lower the signal
Method in brief: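 HepG2 cells transiently transfected with CIS reporter units (endogenous TF activity, BMP response element), dosed 24 h. Reporter mRNA quantified by RT-PCR, fluorescent labelling and capillary electrophoresis; bidirectional fit vs DMSO baseline.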

[17] = biological target: Hepatocyte nuclear factor 3-beta (Homo sapiens) (UniProt Q9Y261); assay: ATG_FoxA2_CIS: Attagene CIS-FACTORIAL HepG2 Assay for human Forkhead box A2 (FOXA2) (AID 2282942); conditions: HepG2 cis-reporter transcription factor activity, 24 h; actives raise or lower the signal
Method in brief: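 Endogenous transcription factor activity is captured via cis-element-driven reporter transcripts in transfected HepG2. Total RNA taken at 24 h post-dosing; labelled RT-PCR products resolved by capillary electrophoresis. Gain or loss fitted versus DMSO.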

[18] = ATG_DR4_LXR_CIS: Attagene CIS-FACTORIAL HepG2 Assay for human Liver X Receptor (LXR), DR4 submotif (AID 2282929); conditions: HepG2 Attagene DR4 cis-reporter, mRNA transcription; actives raise or lower the signal
Method in brief: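 The endpoint is DR4-element-driven reporter transcripts after 24 h chemical exposure of transfected HepG2 cells. These were measured via RT-PCR and capillary electrophoresis, and gain or loss of signal was fitted relative to DMSO controls.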

[19] = ATG_ERE_CIS: Attagene CIS-FACTORIAL HepG2 Assay for Estrogen Response Element (ERE) (AID 2282940); conditions: HepG2 ERE cis-reporter, Attagene RNA transcript; actives raise or lower the signal
Method in brief: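 HepG2 cells transiently transfected with multiplexed cis-element reporter units, measuring endogenous transcription factor activity; ERE reporter mRNA quantified after 24 h exposure by RT-PCR, fluorescent labelling, HpaI digestion and capillary electrophoresis. Bidirectional change versus DMSO.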

Measured: AC50

Chain of Retinoic acid receptor alpha (Homo sapiens) (P10276 whole entry, looked up): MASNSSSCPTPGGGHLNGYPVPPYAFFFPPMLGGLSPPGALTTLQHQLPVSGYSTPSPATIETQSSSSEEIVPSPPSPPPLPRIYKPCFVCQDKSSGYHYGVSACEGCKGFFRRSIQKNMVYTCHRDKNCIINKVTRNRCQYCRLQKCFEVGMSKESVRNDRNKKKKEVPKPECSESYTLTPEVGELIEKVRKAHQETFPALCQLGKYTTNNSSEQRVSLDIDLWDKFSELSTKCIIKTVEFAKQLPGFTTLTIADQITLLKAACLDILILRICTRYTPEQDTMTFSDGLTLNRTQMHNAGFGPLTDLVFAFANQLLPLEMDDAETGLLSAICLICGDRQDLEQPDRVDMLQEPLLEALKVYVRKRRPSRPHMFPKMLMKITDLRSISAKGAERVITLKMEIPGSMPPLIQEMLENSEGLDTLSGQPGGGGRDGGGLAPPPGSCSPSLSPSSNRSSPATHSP
Chain of CCAAT/enhancer-binding protein beta (Homo sapiens) (P17676 whole entry, looked up): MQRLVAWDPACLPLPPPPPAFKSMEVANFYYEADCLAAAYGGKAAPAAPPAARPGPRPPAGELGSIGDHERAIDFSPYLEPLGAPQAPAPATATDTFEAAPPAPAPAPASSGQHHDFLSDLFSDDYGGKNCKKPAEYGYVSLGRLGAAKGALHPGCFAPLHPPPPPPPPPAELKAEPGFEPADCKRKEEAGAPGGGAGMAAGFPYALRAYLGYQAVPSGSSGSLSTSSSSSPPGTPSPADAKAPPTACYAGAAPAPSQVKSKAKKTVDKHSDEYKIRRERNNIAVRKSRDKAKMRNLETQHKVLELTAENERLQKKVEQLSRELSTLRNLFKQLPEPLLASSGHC
Chain of Aryl hydrocarbon receptor (Homo sapiens) (P35869 whole entry, looked up): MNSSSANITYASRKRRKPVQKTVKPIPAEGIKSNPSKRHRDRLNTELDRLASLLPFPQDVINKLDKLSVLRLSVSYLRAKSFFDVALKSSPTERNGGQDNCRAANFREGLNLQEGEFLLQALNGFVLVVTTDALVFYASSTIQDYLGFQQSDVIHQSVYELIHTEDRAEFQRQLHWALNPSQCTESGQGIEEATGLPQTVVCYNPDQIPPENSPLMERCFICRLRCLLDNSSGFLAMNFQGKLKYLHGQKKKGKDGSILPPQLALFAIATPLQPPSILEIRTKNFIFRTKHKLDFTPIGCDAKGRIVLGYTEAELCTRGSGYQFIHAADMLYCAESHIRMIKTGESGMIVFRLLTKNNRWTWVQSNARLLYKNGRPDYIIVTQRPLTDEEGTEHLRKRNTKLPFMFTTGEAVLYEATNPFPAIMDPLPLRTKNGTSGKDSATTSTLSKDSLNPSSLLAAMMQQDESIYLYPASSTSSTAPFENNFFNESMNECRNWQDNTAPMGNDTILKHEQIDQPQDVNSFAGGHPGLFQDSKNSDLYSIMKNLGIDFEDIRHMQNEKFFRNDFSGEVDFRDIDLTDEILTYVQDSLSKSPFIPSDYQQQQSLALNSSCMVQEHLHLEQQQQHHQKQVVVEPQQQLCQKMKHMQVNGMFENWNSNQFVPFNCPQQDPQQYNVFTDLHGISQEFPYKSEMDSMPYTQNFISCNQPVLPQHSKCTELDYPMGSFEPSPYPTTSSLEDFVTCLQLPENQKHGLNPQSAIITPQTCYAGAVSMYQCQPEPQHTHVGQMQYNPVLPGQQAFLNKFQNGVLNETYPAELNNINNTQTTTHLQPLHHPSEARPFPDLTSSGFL
Chain of Transcription factor E2F1 (Homo sapiens) (Q01094 whole entry, looked up): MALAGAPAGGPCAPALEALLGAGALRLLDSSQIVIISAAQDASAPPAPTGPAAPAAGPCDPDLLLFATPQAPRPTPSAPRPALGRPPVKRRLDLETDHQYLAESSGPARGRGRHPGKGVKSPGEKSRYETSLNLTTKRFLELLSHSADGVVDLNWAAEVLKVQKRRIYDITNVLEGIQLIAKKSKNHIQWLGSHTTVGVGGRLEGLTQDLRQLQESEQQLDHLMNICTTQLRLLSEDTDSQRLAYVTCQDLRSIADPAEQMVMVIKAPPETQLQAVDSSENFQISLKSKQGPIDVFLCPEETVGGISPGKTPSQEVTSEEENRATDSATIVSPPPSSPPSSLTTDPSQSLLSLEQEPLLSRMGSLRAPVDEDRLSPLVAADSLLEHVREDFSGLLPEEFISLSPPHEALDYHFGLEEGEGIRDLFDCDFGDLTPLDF
Chain of Hepatocyte nuclear factor 3-beta (Homo sapiens) (Q9Y261 whole entry, looked up): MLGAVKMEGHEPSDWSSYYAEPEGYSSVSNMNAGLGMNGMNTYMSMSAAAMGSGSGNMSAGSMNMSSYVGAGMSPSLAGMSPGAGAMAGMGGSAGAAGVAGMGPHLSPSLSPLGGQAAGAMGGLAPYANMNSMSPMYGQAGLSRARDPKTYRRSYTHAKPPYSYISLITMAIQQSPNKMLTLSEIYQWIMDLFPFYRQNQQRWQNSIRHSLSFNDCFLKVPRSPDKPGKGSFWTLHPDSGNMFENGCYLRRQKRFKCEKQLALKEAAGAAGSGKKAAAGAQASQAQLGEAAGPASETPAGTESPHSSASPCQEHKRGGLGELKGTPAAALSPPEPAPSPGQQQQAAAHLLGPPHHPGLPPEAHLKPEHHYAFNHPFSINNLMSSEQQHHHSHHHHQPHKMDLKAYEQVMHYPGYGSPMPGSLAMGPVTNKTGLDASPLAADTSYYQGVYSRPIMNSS

CCOP(=S)(OCC)Oc1ccc2c(C)c(Cl)c(=O)oc2c1
active: [6] 1.59 µM
not listed: [16] | [17] | [18] | [19]
inactive: all other assays above

CCC(=NOC/C=C/Cl)C1=C(O)CC(C2CCOCC2)CC1=O (stereo not given)
not listed: [6] | [17] | [18] | [19]
inactive: all other assays above

CCOP(=S)(Oc1cnc(C(C)(C)C)nc1)OC(C)C (stereo not given)
active: [2] 2.22 µM | [4] 62.2 µM | [16] 50 µM | [6] 12 µM | [8] 27 µM | [10] 19.3 µM | [15] 50 µM
not listed: [18] | [19]
inactive: all other assays above

CCCSP(=O)(OCC)SCCC
not listed: [16] | [19]
inactive: all other assays above

S=C1NCCN1
not listed: [16] | [17] | [18] | [19]
inactive: all other assays above

CCc1cnc(C2=NC(C)(C(C)C)C(=O)N2)c(C(=O)O)c1 (stereo not given)
not listed: [16] | [18] | [19]
inactive: all other assays above

Cc1ccn2nc(S(=O)(=O)Nc3c(F)cccc3F)nc2n1
not listed: [17] | [19]
inactive: all other assays above

CC(COc1ccc(Oc2ccccc2)cc1)Oc1ccccn1 (stereo not given)
active: [2] 13.4 µM | [4] 19.1 µM | [10] 13.2 µM
not listed: [16] | [17] | [18] | [19]
inactive: all other assays above

C#CC(C)(C)NC(=O)c1cc(Cl)cc(Cl)c1
active: [1] 29 µM | [2] 20.5 µM
not listed: [16] | [19]
inactive: all other assays above

CCCCN(CC)c1c([N+](=O)[O-])cc(C(F)(F)F)cc1[N+](=O)[O-]
active: [6] 20.1 µM
not listed: [16] | [17] | [19]
inactive: all other assays above

CCOP(=O)(SC(C)CC)N1CCSC1=O (stereo not given)
not listed: [16] | [19]
inactive: all other assays above

CCc1cccc(CC)c1N(COC)C(=O)CCl
active: [1] 3.04 µM | [2] 3.69 µM | [4] 6.1 µM
not listed: [18]
inactive: all other assays above

Source: PubChem BioAssay (EPA / NIEHS)
